Source: PubChem BioAssay (NCATS)
Several values for one entry are separate records, joined by “and”; a condition that tells them apart may be missing. Equal values may be shown once. Inconclusive results are not listed. Some compounds were tested as several samples or in several runs, with calls that do not always agree. Activity calls are given as the source filed them. Unless noted, calls follow the shape of the dose curve; as a rule, active = well fitted curve in the direction sought with a large enough effect; inconclusive = small, poorly fitted or top-dose-only effect, or another doubt; inactive = no such curve, though single readings can be large; an effect the other way counts as inactive or inconclusive.

How the values were obtained:
[1] = target: Glucocorticoid receptor (Homo sapiens) (UniProt P04150); experiment: qHTS assay for small molecule agonists of glucocorticoid receptor signaling (AID 588532; active = well fitted curve in the direction sought with a large enough effect in the signal ratio, with a control signal flat; the % refers to the signal ratio;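 also: 100% = dexamethasone at 0.1 µM and 0% = DMSO only wells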); conditions: HeLa MMTV-bla, beta-lactamase ratio, agonist, 18 h; stronger effect = higher value; percent of dexamethasone control, DMSO zero
Procedure, shortened: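 HeLa GRE-bla reporter cells; 18 h compound exposure at 37 C; 2 h CCF4 loading at room temperature; fluorescence at 460 and 530 nm; EC50 by Hill equation.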

[2] = target: Glucocorticoid receptor (Homo sapiens) (UniProt P04150); experiment: qHTS assay for small molecule antagonists of glucocorticoid receptor signaling (AID 588533; active = well fitted inhibition curve with a large enough effect in the signal ratio, with a control signal flat, not every such curve was filed as active; the % refers to the signal ratio;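 also: cells stimulated with 2 nM dexamethasone as agonist; % is scaled to controls: 0 for no effect and ±100 for the full control effect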); conditions: HeLa MMTV-bla, GRE beta-lactamase ratio, antagonist mode, 18 h; series mostly up to 76.8 µM
Procedure, shortened: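 Antagonist-mode qHTS: compound titrations added to GRE-bla HeLa cells, then dexamethasone 2 nM final; 18 h, 37 C. CCF4 FRET fluorescence normalized to dexamethasone and DMSO; IC50 from Hill fit.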

[3] = qHTS assay for small molecule antagonists of peroxisome proliferator-activated receptor delta signaling (AID 588535; active = well fitted inhibition curve with a large enough effect in the signal ratio, with a control signal flat, not every such curve was filed as active; the % refers to the signal ratio;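 as to max response: cells co-treated with a PPAR-delta agonist as stimulator during compound exposure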); conditions: HEK293T PPARd-UAS-bla, beta-lactamase FRET ratio, 18 h; 460 nm channel
Procedure, shortened: (§1)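 Beta-lactamase reporter read-out (405 nm excitation, 460/530 nm emission) after CCF4 loading for 2 hrs at RT. HEK293T PPAR-delta-UAS-bla cells, 2% charcoal/dextran FBS, compounds for 18 hrs at 37 C. Hill fit gave IC50 and efficacy.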

[4] = target: Peroxisome proliferator-activated receptor delta (Homo sapiens) (UniProt Q03181); experiment: as above; conditions: HEK293T PPARd-UAS-bla, beta-lactamase FRET ratio, 18 h; series mostly up to 76.7 µM
Procedure, shortened: as §1

[5] = target: Peroxisome proliferator-activated receptor gamma (Homo sapiens) (UniProt P37231); experiment: qHTS assay for small molecule agonists of peroxisome proliferator-activated receptor gamma signaling (AID 588536; active = well fitted curve in the direction sought with a large enough effect in the signal ratio, with a control signal flat, not every such curve was filed as active; the % refers to the signal ratio;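 also: 0% = DMSO basal wells and 100% = rosiglitazone at 2 µM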); conditions: HEK293 PPARg-UAS-bla, beta-lactamase ratio, 16 h, percent of rosiglitazone response, DMSO as zero; series mostly up to 76.7 µM
Procedure, shortened: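 Using GeneBLAzer HEK293 cells, response was quantified by CCF4 fluorescence and normalized between basal DMSO (0%) and rosiglitazone 2 uM (100%); curves yielded half-maximal stimulation concentration and efficacy.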

[6] = target: Vitamin D3 receptor (Homo sapiens) (UniProt P11473); experiment: qHTS assay for small molecule agonists of vitamin D receptor signaling (AID 588543; calls by dose curve;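 also: 0% = DMSO basal and 100% = reference agonist control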); conditions: HEK293T VDR-UAS-bla, beta-lactamase ratio, 16 h; series mostly up to 76.8 µM
Procedure, shortened: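 VDR-UAS-bla HEK293T cells, 2000/well, 2% charcoal-stripped FBS; compound titration 16 h at 37 C; CCF4 beta-lactamase ratio read. Normalized to 50 nM 1-alpha,25-dihydroxyvitamin D3 (100%) and DMSO; Hill fit gives EC50, efficacy.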

[7] = qHTS assay for small molecule agonists of retinoid X receptor alpha signaling (AID 588544; calls by dose curve;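 as to activation: 0% = DMSO basal wells and 100% = reference agonist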); conditions: HEK293T RXRa-UAS-bla, beta-lactamase reporter, 18 h; 530 nm emission
[8] = target: Retinoic acid receptor RXR-alpha (Homo sapiens) (UniProt P19793); experiment: as above; conditions: HEK293T RXRa-UAS-bla, beta-lactamase reporter, 18 h; series mostly up to 76.7 µM
[9] = qHTS assay for small molecule antagonists of retinoid X receptor alpha signaling (AID 588546; active = well fitted inhibition curve with a large enough effect in the signal ratio, with a control signal flat, not every such curve was filed as active; the % refers to the signal ratio;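 also: cells stimulated with 9-cis-retinoic acid as agonist; % is scaled to controls: 0 for no effect and ±100 for the full control effect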); conditions: HEK293T RXRa-UAS-bla, beta-lactamase ratio, antagonist mode; measured here: W530 green channel, cytotoxicity proxy
Procedure, shortened: (§2)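 Beta-lactamase reporter inhibition, read as CCF4 fluorescence ratio (ex 405, em 460/530 nm) after 2 h at RT. HEK293T UAS-bla cells, 2500/well, were stimulated with 9-cis-RA at 500 or 100 nM final alongside test compound for 18 h at 37 C.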

[10] = target: Retinoic acid receptor RXR-alpha (Homo sapiens) (UniProt P19793); experiment: as above; conditions: HEK293T RXRa-UAS-bla, beta-lactamase ratio, antagonist mode
Procedure, shortened: as §2

[11] = qHTS assay for small molecule activators of the p53 signaling pathway (AID 651743; active = well fitted activation curve with a large enough effect in the signal ratio, not every such curve was filed as active; the % refers to the signal ratio; also: % of control where 0% means no effect); conditions: HCT-116 p53RE-bla, beta-lactamase FRET ratio, 16 h; activation: stronger effect = higher value
Procedure, shortened: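 Reporter: beta-lactamase driven by p53 response elements, stably integrated in HCT-116 cells. Cells seeded at 4,000/well, 5 h preincubation, compound (DMSO) 16 h at 37 C; B/G FRET substrate 2 h RT; fluorescence intensity read.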

[12] = qHTS assay for environmental chemicals that activate the Aryl hydrocarbon Receptor (AhR) signaling pathway (AID 651777); conditions: 1A2-DRE human hepatoma cells, luciferase, 24 h; activation: stronger effect = higher value; also: % of control where 0% means no effect; nearly all actives have a fitted effect of over 15% in size
Procedure, shortened: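 Human hepatoma 1A2-DRE cells stably carrying a DRE/CYP1A2 promoter–luciferase reporter, 1,200 cells/well, exposed to compound 24 hr at 37 C. Luciferase read by One-Glo luminescence after 30 min at room temperature; increased signal marks AhR activation.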

[13] = target: Peroxisome proliferator-activated receptor alpha (Homo sapiens) (UniProt Q07869); experiment: qHTS assay for small molecule agonists of the peroxisome proliferator-activated receptor alpha (PPARalpha) signaling pathway (AID 651778); conditions: PathHunter PPARalpha complementation, chemiluminescence, 6 h; max response: stronger effect = higher value; also: % of control where 0% means no effect
Procedure, shortened: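 Enzyme-fragment complementation assay in which ligand-bound PPARalpha translocates and forms an active enzyme that generates chemiluminescence. Cells were plated overnight, exposed to compound for 6 hr at 37 C, and then given detection reagent for 60 min at room temperature.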

[14] = qHTS assay for small molecule agonists of the antioxidant response element (ARE) signaling pathway measured by Nrf2-dependant transcriptional activity (AID 720636; active = well fitted curve in the direction sought with a large enough effect in the repeat runs; an effect the other way counts as inactive or inconclusive; also: % of control where 0% means no effect); conditions: ARE-luc HepG2, Nrf2 luciferase reporter, 16 h; series mostly up to 92.4 µM
Procedure, shortened: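 ARE-luc HepG2 cells carrying an Nrf2-responsive luciferase reporter, in medium with 1% dialyzed FBS, exposed to compound for 16 hr at 37 C, 5% CO2. Luminescence read 30 min after ONE-Glo addition.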

[15] = qHTS assay for small molecule agonists of the antioxidant response element (ARE) signaling pathway measured by Nrf2-dependant transcriptional activity - cell viability counter screen (AID 720653; active = well fitted curve in the direction sought with a large enough effect in the repeat runs; an effect the other way counts as inactive or inconclusive; also: % is scaled to controls: 0 for no effect and ±100 for the full control effect); conditions: ARE-bla HepG2 viability, CellTiter-Glo ATP luminescence, 16 h; max response: stronger effect = lower value
Procedure, shortened: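 ARE-bla HepG2 cells treated with compounds for 16 h at 37C; this counter screen measures viability as intracellular ATP by CellTiter-Glo luminescence after 30 min at room temperature.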

[16] = qHTS assay for cell viability of HEK293 cells (AID 743288); conditions: ATP luminescence (CellTiter-Glo), 18 h; max response: stronger effect = lower value; also: nearly all actives have a fitted effect of over 50% in size; also: potency is read from the fitted curve at half-maximal effect; as to max response: % is scaled to controls: 0 for no effect and ±100 for the full control effect
Procedure, shortened: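 Steps: plate 2,000 parental HEK293 cells per well; incubate ≥5 h, 37 C; add compounds in DMSO; incubate 18 h, 37 C; add CellTiter-Glo; wait 30 min at room temperature; read luminescence.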

[17] = qHTS assay for cell viability of the p53RE-bla HCT-116 cell line (AID 743292); conditions: p53RE-bla HCT-116 viability, ATP luminescence, 16 h; series mostly up to 95 µM; also: % is scaled to controls: 0 for no effect and ±100 for the full control effect; nearly all actives have a fitted effect of over 55% in size
Procedure, shortened: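 CellSensor p53RE-bla HCT-116 cells (4,000/well) pre-incubated 5 h at 37 C, then exposed to compounds in DMSO for 16 h at 37 C. Viability read as ATP content by CellTiter-Glo luminescence after 30 min at room temperature.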

[18] = target: Thyroid hormone receptor beta (Homo sapiens) (UniProt P10828); experiment: qHTS assay for small molecule agonists of thyroid hormone receptor beta signaling (AID 588545; calls by dose curve;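 also: 0% = DMSO only and 100% = 10 nM T3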); conditions: TR-UAS-bla GripTite HEK 293, beta-lactamase ratio, agonist mode, 18 h; series mostly up to 76.7 µM
Procedure, shortened: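 Efficacy and EC50 values derive from Hill fits of qHTS titration data, normalized to 10 nM T3 and DMSO-only wells. HEK 293 reporter cells were stimulated for 18 hrs at 37 C, with beta-lactamase activity measured by CCF4 fluorescence.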

[19] = target: Nuclear receptor subfamily 1 group I member 2 (Rattus norvegicus) (UniProt Q9R1A7); experiment: qHTS assay for small molecule activators of the rat pregnane X receptor (rPXR) signaling pathway (AID 651751; call rule not given here; also: 0% is about no effect); conditions: rPXR reporter cells, luciferase (One-Glo), 24 h
[20] = qHTS assay for small molecule activators of the human pregnane X receptor (PXR) signaling pathway (AID 720659; call rule not given here; also: 0% is about no effect); conditions: DPX-2 HepG2 CYP3A4-luciferase, 24 h; series mostly up to 92.3 µM

Chain of Vitamin D3 receptor (Homo sapiens) (P11473 whole entry, looked up): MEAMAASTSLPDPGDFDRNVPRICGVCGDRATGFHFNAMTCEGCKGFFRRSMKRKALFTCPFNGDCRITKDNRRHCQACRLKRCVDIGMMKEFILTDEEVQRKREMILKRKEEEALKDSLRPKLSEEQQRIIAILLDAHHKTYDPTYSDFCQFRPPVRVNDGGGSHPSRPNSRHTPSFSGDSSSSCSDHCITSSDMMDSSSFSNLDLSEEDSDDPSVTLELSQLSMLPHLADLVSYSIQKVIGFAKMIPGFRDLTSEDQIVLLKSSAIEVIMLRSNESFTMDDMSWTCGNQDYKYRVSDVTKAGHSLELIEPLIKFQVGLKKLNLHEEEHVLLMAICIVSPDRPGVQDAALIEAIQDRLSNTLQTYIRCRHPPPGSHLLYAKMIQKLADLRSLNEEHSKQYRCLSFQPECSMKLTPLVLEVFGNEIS
Chain of Retinoic acid receptor RXR-alpha (Homo sapiens) (P19793 whole entry, looked up): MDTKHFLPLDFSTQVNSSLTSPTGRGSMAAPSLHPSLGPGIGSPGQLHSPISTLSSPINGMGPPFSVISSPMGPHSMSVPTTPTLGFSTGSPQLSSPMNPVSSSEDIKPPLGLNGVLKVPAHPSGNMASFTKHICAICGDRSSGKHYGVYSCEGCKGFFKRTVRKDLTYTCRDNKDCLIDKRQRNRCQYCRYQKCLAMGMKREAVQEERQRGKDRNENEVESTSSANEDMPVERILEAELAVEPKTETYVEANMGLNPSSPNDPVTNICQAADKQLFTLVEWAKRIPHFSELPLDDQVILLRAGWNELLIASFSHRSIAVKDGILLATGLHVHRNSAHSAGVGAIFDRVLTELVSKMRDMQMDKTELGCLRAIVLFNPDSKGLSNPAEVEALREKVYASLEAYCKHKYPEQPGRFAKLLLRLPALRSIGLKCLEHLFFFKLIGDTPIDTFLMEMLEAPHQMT
Chain of Thyroid hormone receptor beta (Homo sapiens) (P10828 whole entry, looked up): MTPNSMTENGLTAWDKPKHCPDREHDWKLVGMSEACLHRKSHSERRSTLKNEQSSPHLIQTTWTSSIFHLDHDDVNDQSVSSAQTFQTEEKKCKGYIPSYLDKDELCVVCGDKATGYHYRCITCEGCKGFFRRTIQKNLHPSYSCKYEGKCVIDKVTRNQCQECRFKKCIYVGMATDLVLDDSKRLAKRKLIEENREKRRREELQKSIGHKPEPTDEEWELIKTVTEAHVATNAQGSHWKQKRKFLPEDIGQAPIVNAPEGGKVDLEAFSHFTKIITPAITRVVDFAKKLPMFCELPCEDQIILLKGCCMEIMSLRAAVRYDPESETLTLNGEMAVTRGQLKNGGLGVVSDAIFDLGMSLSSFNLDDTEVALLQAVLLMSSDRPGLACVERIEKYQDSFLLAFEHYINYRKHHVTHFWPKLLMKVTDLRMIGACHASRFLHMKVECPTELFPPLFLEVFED
Chain of Nuclear receptor subfamily 1 group I member 2 (Rattus norvegicus) (Q9R1A7 whole entry, looked up): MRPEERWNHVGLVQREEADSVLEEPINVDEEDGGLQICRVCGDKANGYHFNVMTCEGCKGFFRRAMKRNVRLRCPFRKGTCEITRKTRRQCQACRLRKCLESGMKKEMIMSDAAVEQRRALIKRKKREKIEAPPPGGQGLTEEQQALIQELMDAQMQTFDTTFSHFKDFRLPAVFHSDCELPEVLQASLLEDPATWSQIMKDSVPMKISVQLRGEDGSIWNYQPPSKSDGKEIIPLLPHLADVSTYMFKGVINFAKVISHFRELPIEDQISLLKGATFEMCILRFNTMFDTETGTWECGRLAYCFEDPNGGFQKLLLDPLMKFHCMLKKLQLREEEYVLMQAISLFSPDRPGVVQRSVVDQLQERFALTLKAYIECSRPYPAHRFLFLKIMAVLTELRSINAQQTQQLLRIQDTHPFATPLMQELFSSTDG
Chain of Glucocorticoid receptor (Homo sapiens) (P04150 whole entry, looked up): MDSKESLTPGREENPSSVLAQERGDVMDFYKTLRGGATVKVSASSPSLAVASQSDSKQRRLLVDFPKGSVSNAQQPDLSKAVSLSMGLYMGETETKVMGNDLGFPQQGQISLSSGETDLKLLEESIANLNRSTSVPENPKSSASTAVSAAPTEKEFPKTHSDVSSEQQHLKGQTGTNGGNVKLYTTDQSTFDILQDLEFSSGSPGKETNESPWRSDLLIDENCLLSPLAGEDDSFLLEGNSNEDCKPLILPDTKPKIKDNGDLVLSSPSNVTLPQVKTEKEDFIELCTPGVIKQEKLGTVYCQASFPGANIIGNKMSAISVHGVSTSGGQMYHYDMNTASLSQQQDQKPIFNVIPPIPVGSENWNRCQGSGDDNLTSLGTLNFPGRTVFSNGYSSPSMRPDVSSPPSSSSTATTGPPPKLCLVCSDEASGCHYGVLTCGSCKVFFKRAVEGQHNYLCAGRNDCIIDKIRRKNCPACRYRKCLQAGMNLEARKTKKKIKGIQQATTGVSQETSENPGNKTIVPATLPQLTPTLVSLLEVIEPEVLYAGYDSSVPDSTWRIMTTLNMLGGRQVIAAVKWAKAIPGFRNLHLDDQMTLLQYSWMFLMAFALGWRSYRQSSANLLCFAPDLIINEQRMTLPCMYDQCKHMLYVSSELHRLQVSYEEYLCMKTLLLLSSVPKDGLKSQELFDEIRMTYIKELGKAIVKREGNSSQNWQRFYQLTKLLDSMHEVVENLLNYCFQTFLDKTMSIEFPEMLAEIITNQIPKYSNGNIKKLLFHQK
Chain of Peroxisome proliferator-activated receptor alpha (Homo sapiens) (Q07869 whole entry, looked up, the tested form may be a part): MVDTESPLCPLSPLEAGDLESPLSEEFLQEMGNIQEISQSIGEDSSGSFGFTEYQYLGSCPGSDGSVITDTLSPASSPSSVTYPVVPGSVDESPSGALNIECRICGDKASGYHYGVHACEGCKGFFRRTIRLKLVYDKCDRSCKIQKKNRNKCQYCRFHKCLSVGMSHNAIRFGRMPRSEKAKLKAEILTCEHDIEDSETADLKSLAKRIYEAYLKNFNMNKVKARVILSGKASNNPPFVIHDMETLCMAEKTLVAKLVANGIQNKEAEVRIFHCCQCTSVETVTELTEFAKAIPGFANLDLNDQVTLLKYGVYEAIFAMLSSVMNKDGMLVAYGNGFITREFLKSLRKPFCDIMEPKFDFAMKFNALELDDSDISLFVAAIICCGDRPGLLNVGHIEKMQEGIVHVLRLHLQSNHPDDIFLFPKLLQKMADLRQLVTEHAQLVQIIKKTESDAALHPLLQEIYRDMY
Chain of Peroxisome proliferator-activated receptor delta (Homo sapiens) (Q03181 whole entry, looked up): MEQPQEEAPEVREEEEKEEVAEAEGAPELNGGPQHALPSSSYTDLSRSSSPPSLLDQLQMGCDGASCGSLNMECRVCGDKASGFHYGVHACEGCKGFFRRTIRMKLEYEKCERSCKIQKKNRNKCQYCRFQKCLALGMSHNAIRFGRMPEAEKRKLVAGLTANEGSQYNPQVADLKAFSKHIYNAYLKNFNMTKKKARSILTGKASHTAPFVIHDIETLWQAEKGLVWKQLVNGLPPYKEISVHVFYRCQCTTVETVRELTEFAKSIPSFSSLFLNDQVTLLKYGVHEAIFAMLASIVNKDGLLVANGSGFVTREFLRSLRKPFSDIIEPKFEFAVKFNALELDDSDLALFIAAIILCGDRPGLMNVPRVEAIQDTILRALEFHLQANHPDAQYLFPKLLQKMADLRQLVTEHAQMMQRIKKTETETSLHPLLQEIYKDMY
Chain of Peroxisome proliferator-activated receptor gamma (Homo sapiens) (P37231 whole entry, looked up): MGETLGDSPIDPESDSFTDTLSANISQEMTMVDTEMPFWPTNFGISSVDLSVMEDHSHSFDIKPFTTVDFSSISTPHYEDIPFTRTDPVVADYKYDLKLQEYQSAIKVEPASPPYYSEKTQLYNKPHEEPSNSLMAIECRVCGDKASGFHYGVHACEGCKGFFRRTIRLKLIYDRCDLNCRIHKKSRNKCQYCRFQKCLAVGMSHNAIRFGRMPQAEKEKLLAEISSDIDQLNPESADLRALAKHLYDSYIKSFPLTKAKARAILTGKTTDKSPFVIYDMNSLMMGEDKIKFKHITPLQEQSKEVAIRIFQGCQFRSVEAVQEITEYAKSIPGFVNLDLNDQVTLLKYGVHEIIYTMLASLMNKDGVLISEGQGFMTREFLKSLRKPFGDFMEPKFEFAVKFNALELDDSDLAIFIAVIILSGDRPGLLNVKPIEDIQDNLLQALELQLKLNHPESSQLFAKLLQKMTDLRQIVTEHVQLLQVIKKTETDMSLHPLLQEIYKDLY

COCCO
inactive: activation [1] 2.41% and 1.59% | Potency [2] | Potency [4] | outcome [5] | outcome [6] | Potency [8] | max response [10] 16.3% and -4.97% | activation [11] 0.424% and -0.727% | activation [12] -1.11% and -0.165% | max response [13] -2.01% and -0.724% | Potency [14] | max response [15] -7.73% and 3.37% | max response [16] -2.14% and 3.11% | Potency [17]
-8.45% and -6.73%: max response [9]
-5.91% and 1.76%: max response [7]
37%: max response [3]

c1ccc(B(c2ccccc2)c2ccccc2)cc1
3.4%: max response [9]
inactive: activation [1] -5.17% | Potency [2] | Potency [4] | outcome [5] | outcome [6] | Potency [8] | Potency [18] | max response [10] -24.3% | activation [11] -0.854% | activation [12] 1.54% | max response [13] -0.443% | Potency [14] | max response [15] -1.71% | max response [16] -15.9% | Potency [17] | max response [19] 1.02%
-3.44%: max response [3]
7.43%: max response [7]

CCCCOCC(C)O (stereo unspecified)
inactive: activation [1] -3.25% | Potency [2] | outcome [5] | outcome [6] | Potency [8] | Potency [18] | max response [10] -37.2% and 3.13% | activation [11] -6.14% | activation [12] 1.48% and -0.559% | max response [13] 0.397% and 0.0173% | Potency [14] | max response [15] -1.21% and -1.7% | max response [16] -2.11% | Potency [17] | max response [19] 5.94% and 2.87%
12% and -0.638%: max response [9]
-5.52%: max response [7]
active: Potency [16] 1410 µM

CC(C)=CCC/C(C)=C\CO
-16.1%: max response [7]
inactive: activation [1] -1.71% | Potency [2] | Potency [4] | outcome [5] | outcome [6] | Potency [8] | Potency [18] | max response [10] -2.37% | activation [11] 1.13% | activation [12] 0.559% | max response [13] -0.763% | Potency [14] | max response [15] -3.82% | max response [16] -0.935% | Potency [17] | max response [19] 2.57%
2.44%: max response [3]
-11.3%: max response [9]

CC(=O)CC(=O)Nc1ccccc1C
14.1%: max response [9]
inactive: activation [1] 2.41% | Potency [2] | outcome [5] | outcome [6] | Potency [8] | Potency [18] | max response [10] -30.4% | activation [11] -0.568% | activation [12] 3.12% | max response [13] -0.992% | Potency [14] | max response [15] -6.37% | max response [16] -10.9% | Potency [17]
16.5%: max response [7]

CCCCCCc1ccc(N)cc1
65.6%: max response [3]
-5.49%: max response [9]
inactive: activation [1] -7.39% | Potency [2] | Potency [4] | outcome [5] | outcome [6] | Potency [18] | max response [10] -10.1% | activation [11] 0.412% | activation [12] 2.42% | max response [13] 0.597% | Potency [14] | max response [15] -14.6% | max response [16] -16% | Potency [17] | max response [19] -2.28% | outcome [20]

C[Si](C)(Cl)[Si](C)(C)Cl
inactive: Potency [4] | outcome [5] | outcome [6] | Potency [8] | max response [10] -15.7% | activation [11] -0.0629% | activation [12] -0.723% | max response [13] 1.76% | Potency [14] | max response [15] -9.32% | max response [16] -5.72% | Potency [17] | max response [19] -0.179% | outcome [20]
-27.8%: max response [9]
-22.7%: max response [3]
-0.475%: max response [7]

C/C=C/C/C=C\CCCCCCCCOC(C)=O
-5.66%: max response [9]
-14.4%: max response [7]
inactive: Potency [4] | outcome [5] | outcome [6] | Potency [8] | Potency [18] | max response [10] -0.494% | activation [11] -0.736% | activation [12] 1.59% | max response [13] -1.2% | Potency [14] | max response [15] 5.44% | max response [16] 0.639% | Potency [17] | max response [19] 0.0563% | outcome [20]
15.9%: max response [3]

C=CCCCCCCCCCCCC
14.9%: max response [3]
-3.7%: max response [9]
-6.65%: max response [7]
inactive: activation [1] 9.05% | Potency [2] | Potency [4] | outcome [5] | outcome [6] | Potency [8] | Potency [18] | max response [10] 10.9% | activation [11] -3% | activation [12] 0.249% | max response [13] -1.61% | Potency [14] | max response [15] 1.55% | max response [16] 5.27% | Potency [17] | max response [19] 1.46% | outcome [20]

CC1(C)CC(OC(=O)CCCCCCCCC(=O)OC2CC(C)(C)NC(C)(C)C2)CC(C)(C)N1
-2.95%: max response [7]
inactive: activation [1] -2.43% | Potency [2] | Potency [4] | outcome [5] | outcome [6] | Potency [8] | Potency [18] | max response [10] -19.6% | activation [11] -2.75% | activation [12] 0.228% | max response [13] -4.12% | Potency [14] | max response [15] -3.17% | max response [16] -10.1% | max response [19] -0.828% | outcome [20]
5.94%: max response [3]
5.99%: max response [9]
